From PubChem BioAssay (Tox21)
Several values for one entry are separate records, joined by “and”; a condition that tells them apart may be missing. Equal values may be shown once. Inconclusive results are not listed. Entries that show only a call come without a potency. Where a structure was tested more than once in an assay, its records may differ in their call. Activity calls are given as the source filed them. Unless noted, calls come from the whole dose curve; as a rule, active = well fitted curve in the direction sought with a large enough effect in the repeat runs; inconclusive = weak or mixed curves; inactive = no such curve, though single readings can be large; an effect the other way counts as inactive or inconclusive.

Tests used:
[1] = qHTS assay to identify small molecule antagonists of the estrogen related receptor (ERR) signaling pathway from Tox21 library - cell viability counter screen (AID 1224834); note: nearly all actives have a fitted effect of over 30% in size; note: potency is the fitted concentration of half-maximal effect
Outline: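 ERR reporter cells, 2,000 per well, rested 6 h, then exposed to compound in DMSO for 17.5 hours at 37 C. Viability read as fluorescence after 30 min with CellTiter-Fluor.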

[2] = qHTS assay to identify small molecule agonists of the constitutive androstane receptor (CAR) signaling pathway - cell viability counter screen (AID 1224836); note: nearly all actives have a fitted effect of over 45% in size; note: potency is the fitted concentration of half-maximal effect
Outline: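 Using CellTiter-Fluor, viability of HepG2 cells harbouring hCAR and CYP2B6-2.2kb was measured following 23 h incubation with a 15-concentration compound series plus PK11195 (0.75 uM final).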

[3] = qHTS assay to identify small molecule antagonists of the constitutive androstane receptor (CAR) signaling pathway - cell viability counter screen (AID 1224837); note: nearly all actives have a fitted effect of over 45% in size; note: potency is the fitted concentration of half-maximal effect
Outline: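 HepG2 cells stably carrying hCAR and CYP2B6-2.2kb reporter, stimulated with 50 nM CITCO and compounds at 15 concentrations for 23 h at 37 C. Viability measured by CellTiter-Fluor fluorescence.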

[4] = target: Nuclear receptor subfamily 1 group I member 3 (Homo sapiens) (UniProt Q14994); test: qHTS assay to identify small molecule antagonists of the constitutive androstane receptor (CAR) signaling pathway (AID 1224838); note: nearly all actives have a fitted effect of over 40% in size; note: potency is the fitted concentration of half-maximal effect
Sequence of Nuclear receptor subfamily 1 group I member 3 (Homo sapiens) (Q14994 whole entry, looked up): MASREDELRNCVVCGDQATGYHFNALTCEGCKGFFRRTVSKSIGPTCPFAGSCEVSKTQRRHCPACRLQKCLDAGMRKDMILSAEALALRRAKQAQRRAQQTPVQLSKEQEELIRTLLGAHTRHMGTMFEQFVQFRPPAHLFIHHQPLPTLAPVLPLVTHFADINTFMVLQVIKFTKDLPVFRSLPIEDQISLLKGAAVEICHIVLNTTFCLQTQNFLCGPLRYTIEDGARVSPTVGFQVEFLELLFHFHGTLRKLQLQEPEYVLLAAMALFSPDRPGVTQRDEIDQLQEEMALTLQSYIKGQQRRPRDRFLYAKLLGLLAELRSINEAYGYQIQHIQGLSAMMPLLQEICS
Outline: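 HepG2 cells stably carrying hCAR and a CYP2B6-2.2kb luciferase reporter, seeded 4 hrs before compound (15 concentrations). Stimulated with 50 nM CITCO for 24 hr at 37 C. ONE-Glo luminescence read after 30 min at room temperature.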

[5] = target: Nuclear receptor subfamily 1 group I member 3 (Homo sapiens) (UniProt Q14994); test: qHTS assay to identify small molecule agonists of the constitutive androstane receptor (CAR) signaling pathway (AID 1224839); note: nearly all actives have a fitted effect of over 15% in size; note: potency is the fitted concentration of half-maximal effect
Outline: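 Double-stable HepG2 cells (hCAR, CYP2B6-2.2kb) seeded 4 h before compound addition. Exposure 24 h with 0.75 uM PK11195 final. Luciferase detected by ONE-Glo.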

[6] = qHTS assay to identify small molecule antagonists of the estrogen related receptor signaling pathway with the pleiotropic PPARgamma coactivator (PGC) from Tox21 10K library - cell viability counter screen (AID 1224840; active = well fitted cell-killing curve with a large enough effect in the repeat runs, not every such curve was filed as active; note: nearly all actives have a fitted effect of over 40% in size)
Outline: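 PGC/ERR cells (2,000/well) plated 6 h, then compound-treated for 17.5 h at 37 C. Viability measured by CellTiter-Fluor fluorescence after 30 min at 37 C, multiplexed with the pathway assay.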

[7] = target: Thyrotropin receptor (Homo sapiens) (UniProt P16473); test: qHTS assay to identify small molecule agonists of the thyroid stimulating hormone receptor (TSHR) signaling pathway (AID 1224843; calls by dose curve; note: nearly all actives have a fitted effect of over 45% in size; note: potency is the fitted concentration of half-maximal effect)
Sequence of Thyrotropin receptor (Homo sapiens) (P16473 whole entry, looked up): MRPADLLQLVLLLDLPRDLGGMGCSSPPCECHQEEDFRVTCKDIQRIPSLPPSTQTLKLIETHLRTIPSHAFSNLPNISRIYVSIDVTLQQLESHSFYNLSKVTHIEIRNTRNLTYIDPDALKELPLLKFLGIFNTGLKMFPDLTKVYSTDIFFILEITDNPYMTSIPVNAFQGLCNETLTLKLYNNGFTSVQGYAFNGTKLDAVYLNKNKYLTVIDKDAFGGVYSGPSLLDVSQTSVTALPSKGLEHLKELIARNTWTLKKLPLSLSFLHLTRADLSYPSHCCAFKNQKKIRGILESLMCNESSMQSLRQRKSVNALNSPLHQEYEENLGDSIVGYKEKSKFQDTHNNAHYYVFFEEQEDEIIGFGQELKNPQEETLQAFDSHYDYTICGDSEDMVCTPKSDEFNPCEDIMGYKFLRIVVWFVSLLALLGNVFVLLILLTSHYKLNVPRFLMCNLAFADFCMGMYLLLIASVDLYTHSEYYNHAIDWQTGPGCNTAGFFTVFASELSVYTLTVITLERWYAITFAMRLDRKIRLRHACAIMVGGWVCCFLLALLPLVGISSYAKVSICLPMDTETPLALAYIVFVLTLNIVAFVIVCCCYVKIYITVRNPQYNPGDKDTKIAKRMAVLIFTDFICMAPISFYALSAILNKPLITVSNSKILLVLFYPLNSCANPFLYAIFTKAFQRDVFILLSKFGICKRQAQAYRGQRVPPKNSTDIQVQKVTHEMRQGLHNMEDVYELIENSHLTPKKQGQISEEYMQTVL
Outline: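 TSHR-expressing HEK293 cells (800 per well) were exposed to compounds for 30 min at room temperature. cAMP was then detected by HTRF competition with cAMP-d2 and anti-cAMP cryptate, read after 1 h at room temperature. Fifteen concentrations, triplicate.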

[8] = qHTS assay to identify small molecule agonists of the hypoxia (HIF-1) signaling pathway - cell viability counter screen (AID 1224844; calls by dose curve; note: nearly all actives have a fitted effect of over 50% in size; note: potency is the fitted concentration of half-maximal effect)
Outline: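 HRE-bla ME-180 cells, 2,000/well in 0.5% dialyzed FBS medium, treated 17 h at 37C with compounds. Viability read in the same wells as the bla reporter, by CellTiter-Glo luminescence after 30 min at room temperature.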

[9] = qHTS assay to identify small molecule agonists of H2AX (AID 1224845; active = well fitted activation curve with a large enough effect in the signal ratio in the repeat runs, not every such curve was filed as active; the % refers to the signal ratio; note: potency is the fitted concentration of half-maximal effect)
Outline: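 Wild-type CHO-K1 cells plated overnight, then exposed 3 hr at 37C to compounds at 15 concentrations (0.76% DMSO). Lysed, then HTRF anti-pH2AX(S139)-cryptate/anti-H2AX-d2 detection after 24 hr at room temperature; emissions 665 and 620 nm.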

[10] = qHTS assay to identify small molecule agonists of H2AX - cell viability counter screen (AID 1224847; calls by dose curve; note: nearly all actives have a fitted effect of over 30% in size; note: potency is the fitted concentration of half-maximal effect)
Outline: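 Quantitative HTS viability measurement: CHO-K1 wild-type cells in serum (10% FBS) medium, short 3 hr drug exposure at 37C with 0.76% DMSO, CellTiter-Glo luminescent detection.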

[11] = qHTS RealTime-Glo MT Cell Viability Assay in HepG2 cells - 24 hour (AID 1224867); note: nearly all actives have a fitted effect of over 50% in size; note: potency is the fitted concentration of half-maximal effect
Outline: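 HepG2 suspension premixed with RealTime-Glo reagents is plated at 600 cells per well and left 5 h at 37 C/5% CO2. Compounds in DMSO then go in, and bioluminescence reflecting viable cell number is recorded over 40 h.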

[12] = qHTS RealTime-Glo MT Cell Viability Assay in HEK293 cells - 32 hour (AID 1224868); note: nearly all actives have a fitted effect of over 50% in size; note: potency is the fitted concentration of half-maximal effect
Outline: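 Reads taken at 0, 8, 16, 24, 32 and 40 h from the same wells. HEK293 cells (600/well) carried RealTime-Glo reagents from seeding, with compound added after a 5 h settle at 37 C.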

[13] = A CellTox Green Cytotoxicity Assay to monitor cytotoxicity in HEK293 cells - 0 hour (AID 1224869); note: nearly all actives have a fitted effect of over 50% in size
Outline: (§1)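 HEK293 cells, 600/well, were preincubated 5 hours and then exposed to compounds at 37 C for up to 40 hours. A cell-impermeant cyanine dye staining dead-cell DNA was read by fluorescence at 0, 8, 16, 24, 32 and 40 h time points.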

[14] = qHTS RealTime-Glo MT Cell Viability Assay in HepG2 cells - 40 hour (AID 1224870); note: nearly all actives have a fitted effect of over 50% in size; note: potency is the fitted concentration of half-maximal effect
Outline: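 HepG2 cells mixed with RealTime-Glo MT reagents (NanoLuc plus cell-permeant prosubstrate) were seeded at 600 cells/well, incubated 5 h at 37 C/5% CO2, then pinned with compounds in DMSO; nonlytic luminescence tracked viability during 40 h treatment.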

[15] = A CellTox Green Cytotoxicity Assay to monitor cytotoxicity in HEK293 cells - 40 hour (AID 1224871); note: nearly all actives have a fitted effect of over 45% in size; note: potency is the fitted concentration of half-maximal effect
Outline: as §1

[16] = target: Luciferin 4-monooxygenase (Photinus pyralis) (UniProt P08659); test: qHTS assay to identify small molecule inhibitors of firefly luciferase (AID 1224835); note: nearly all actives have a fitted effect of over 25% in size; note: potency is the fitted concentration of half-maximal effect
Sequence of Luciferin 4-monooxygenase (Photinus pyralis) (P08659 whole entry, looked up): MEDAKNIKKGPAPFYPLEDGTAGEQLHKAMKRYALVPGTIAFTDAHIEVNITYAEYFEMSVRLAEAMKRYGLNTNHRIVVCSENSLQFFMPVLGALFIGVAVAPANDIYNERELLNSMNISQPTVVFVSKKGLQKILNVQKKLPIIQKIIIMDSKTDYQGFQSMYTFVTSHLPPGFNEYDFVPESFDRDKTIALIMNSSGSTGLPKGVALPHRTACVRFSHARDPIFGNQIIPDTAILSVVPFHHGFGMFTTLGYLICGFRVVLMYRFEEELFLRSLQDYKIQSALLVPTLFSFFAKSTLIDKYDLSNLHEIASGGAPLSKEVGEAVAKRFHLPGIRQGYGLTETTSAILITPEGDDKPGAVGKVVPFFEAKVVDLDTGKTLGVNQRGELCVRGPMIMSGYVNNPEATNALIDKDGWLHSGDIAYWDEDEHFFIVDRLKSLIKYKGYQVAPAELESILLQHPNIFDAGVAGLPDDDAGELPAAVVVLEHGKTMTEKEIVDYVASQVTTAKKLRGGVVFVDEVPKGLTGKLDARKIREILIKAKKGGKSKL
Outline: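 Quantitative HTS format; KM concentrations of both substrates. Purified P. pyralis FLuc activity quantified from luminescence images.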

[17] = qHTS assay to identify small molecule agonists of the hypoxia (HIF-1) signaling pathway (AID 1224846; active = well fitted activation curve with a large enough effect in the signal ratio in the repeat runs, not every such curve was filed as active; the % refers to the signal ratio)
Outline: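 HRE-bla ME-180 beta-lactamase reporter cells in medium with 0.5% dialyzed FBS, pre-incubated 5 h then exposed to compounds 17 h at 37C, 5% CO2; reporter induction read with CCF4-AM FRET substrate.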

[18] = qHTS assay to identify small molecule agonists of the estrogen related receptor signaling pathway with the pleiotropic PPARgamma coactivator (PGC) from Tox21 10K library (AID 1224842); note: nearly all actives have a fitted effect of over 15% in size
Outline: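 PGC/ERR reporter cells (NTP line) were seeded 2,000 per well, rested 6 h at 37 C/5% CO2, then pin-dosed with compounds in DMSO for 18 h at 37 C; luciferase read by One-Glo luminescence after 30 min at room temperature.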

[19] = qHTS assay to identify small molecule agonists of the estrogen related receptor (ERR) signaling pathway from Tox21 library (AID 1224849; calls by dose curve; note: nearly all actives have a fitted effect of over 15% in size); conditions: ERR reporter cell line, ONE-Glo luciferase, 18 h
Outline: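 ERR reporter cells (NTP line) pre-incubated 6 hours at 37 C, then exposed to compounds for 18 hours at 37 C. ONE-Glo luciferase luminescence was read after 30 minutes at room temperature.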

Structure (SMILES)	Potency [1]	Potency [2]	Potency [3]	Potency [4]	Potency [5]	Potency [6]	Potency [7]	Potency [8]	Potency [9]	Potency [10]	Potency [11]	Potency [12]	Potency [13]	Potency [14]	Potency [15]	Potency [16]	outcome [17]	Potency [18]	activity change, positive = activation ([19]; at 42.5 µM (top of the series))	activity change, positive = activation ([19]; at 92.4 µM (top of the series))
CCCC[P+](CCCC)(CCCC)CCCC	inactive	inactive	inactive	inactive	inactive	inactive	inactive	inactive	inactive	inactive	inactive	19.4 µM (active) and 15.8 µM (active) and 3.89 µM (active)	inactive	inactive	inactive					
CCCCC(CC)C(=O)O (configuration not stated)	inactive	inactive	inactive			inactive	inactive	inactive	inactive	inactive		inactive	inactive	inactive	inactive	inactive	inactive			
CC/C(=C(\c1ccccc1)c1ccc(OCCN(C)C)cc1)c1ccccc1	54.4 µM (active) and 54.9 µM (active) and 61.1 µM (active)						inactive	24.8 µM (active) [middle of 4 runs]	50.5 µM (active)	80.7 µM (active) [middle of 5 runs]		22.1 µM (active) [middle of 5 runs]	inactive	24.5 µM (active) [middle of 4 runs]	24.7 µM (active) [middle of 5 runs]					
OC[C@H]1O[C@H](O[C@]2(CCl)O[C@H](CCl)[C@@H](O)[C@@H]2O)[C@H](O)[C@@H](O)[C@H]1Cl	inactive	inactive	inactive			inactive	inactive	inactive	inactive	inactive		inactive	inactive	inactive	inactive	inactive				
CC(=O)Nc1c(I)c(NC(C)=O)c(I)c(C(=O)O)c1I	inactive	inactive	inactive				inactive	inactive	inactive	inactive	inactive	inactive	inactive	inactive	inactive					
C=C1CC[C@H](O)C/C1=C\C=C1/CCC[C@]2(C)[C@@H]([C@H](C)CCCC(C)C)CC[C@@H]12	54 µM (active)	inactive		inactive	inactive		19.2 µM (active)	38.5 µM (active)		112 µM (active)	inactive	43.2 µM (active)	inactive	inactive						
Cc1c(C(=O)O)c(O)cc2c1C(=O)c1c(O)c([C@@H]3O[C@H](CO)[C@@H](O)[C@H](O)[C@H]3O)c(O)c(O)c1C2=O	33.5 µM (active) and 27.3 µM (active)							inactive		55.3 µM (active) and 56.6 µM (active) and 31 µM (active)	inactive	inactive	inactive	inactive	inactive	34.7 µM (active) and 35.6 µM (active) and 17.4 µM (active)				
CCc1nc(N)nc(N)c1-c1ccc(Cl)cc1		inactive	inactive	1.75 µM (active) and 3.06 µM (active)	inactive	inactive		inactive	22.9 µM (active)	inactive and 8.98 µM (active) and 12.4 µM (active)		3.52 µM (active) and 12.3 µM (active)	inactive	inactive	inactive	inactive				
CN1[C@@H]2CC(OC(=O)[C@H](CO)c3ccccc3)C[C@H]1[C@@H]1O[C@@H]12 (some centres not stated)		inactive	inactive	inactive	inactive	inactive	inactive	inactive		inactive	inactive	inactive	inactive	inactive	inactive	inactive				
CS(=O)(=O)OCCCCOS(C)(=O)=O		inactive	inactive			inactive	inactive	inactive	inactive	inactive		inactive	inactive	inactive	inactive	inactive	inactive	inactive	-0.0445% (inactive)	-6.97% (inactive) and 6.13% (inactive)
C[C@](N)(Cc1ccc(O)c(O)c1)C(=O)O		inactive	inactive	inactive	inactive			inactive		inactive	inactive	inactive	inactive	inactive	inactive		inactive			
NC(=O)c1cccnc1		inactive	inactive	inactive	inactive		inactive	inactive	inactive	inactive		inactive	inactive	inactive	inactive	inactive				
CC(=O)CCC(=O)O		inactive	inactive	inactive	inactive		inactive	inactive	inactive	inactive		inactive	inactive	inactive	inactive	inactive				
CCCCC1(COC(=O)CCC(=O)O)C(=O)N(c2ccccc2)N(c2ccccc2)C1=O		inactive	inactive				inactive	inactive	inactive	inactive		inactive	inactive	inactive	inactive	inactive		inactive	-6.77% (inactive)	3.58% (inactive) and -11.1% (inactive)
Oc1ccccc1		inactive	inactive	inactive	inactive	inactive	inactive	inactive	inactive	inactive		inactive	inactive	inactive	inactive					
Nc1c(N=Nc2ccc(-c3ccc(N=Nc4cc(S(=O)(=O)O)c5ccccc5c4N)cc3)cc2)cc(S(=O)(=O)O)c2ccccc12		27.3 µM (active)	24.3 µM (active)	27.3 µM (active)	inactive						48.9 µM (active)	38.9 µM (active)	inactive	48.9 µM (active)	inactive	39.9 µM (active)		inactive		-40.2% (inactive)
NC(=O)n1c(O)c(C(=O)c2cccs2)c2cc(Cl)ccc21				inactive	13.3 µM (active)		inactive	inactive		inactive	inactive	inactive	inactive	inactive	inactive	30.9 µM (active)				
F[B-](F)(F)F		inactive	inactive			inactive	inactive	inactive	inactive and 115 µM (active)	inactive	inactive	inactive	inactive	inactive	inactive	inactive				
